These results are taken from PubChem BioAssay (NCI).

Each structure is given as a SMILES string. This is part of a sample that, as a whole, favours compounds with a hit. Of some 83,000 tested, about 20% had one in any assay.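 Negative percent growth values reflect cell death: -40 means 40% of the cells present at the start died, and -100 means all died.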 A number with no mark means an inactive call. Calls of active or inactive are those of the source. The calls were made as follows: active = growth percent below 10; inactive = the rest.

This test relates to HL-60(TB) leukemia. Description: NCI-60 one-dose screen, 48 h (100 = growth as untreated, 0 = no growth, -100 = all killed). The conditions noted are these: 10 µM unless noted.
As for `COc1ccc2c(c1)c(-c1nc(-c3c[nH]c4ccncc34)cs1)cn2C`, the growth was -61.5% (active).

Consider `CCCN1CC(c2ccc(OC)c(OC)c2)=C(c2cn(C(=O)OCC)c3ccccc23)C1=O`, for which the growth was 33.2%.

With `CCN1CCN(C(=O)[C@]23CCC(C)(C)C[C@@H]2C2=CC[C@@H]4[C@@]5(C)C/C(=C/c6cccnc6)C(=O)C(C)(C)[C@@H]5CC[C@@]4(C)[C@]2(C)CC3)CC1`, the growth is -37.3% (active).

For `COc1ccc2c(c1)NC(=O)CN2c1nc(NC2CC2)nc2ccccc12`, the growth is -5.55% (active).

Regarding `C[n+]1cc2cc(C(N)=O)[nH]c3c(=N)c(Cl)c(N)c1c23`, the growth is 78.8%.

As for `CC(=O)CC(=O)N(C)C`, the growth was 114%.

In the case of `S=C1SCN(Cc2ccccc2)CN1Cc1ccco1`, the growth was 32%.

Take `CC1CN(CC(O)c2ccc(Br)cc2)CCO1` (stereo not given): the growth was 85.4%.

`OCCNc1nc(NCCO)nc(Nc2ccc(C3=NN(c4cc(Cl)cc(Cl)c4)C(c4ccccc4)C3)cc2)n1` (stereo not given): the growth was 61.7%.

`COc1ccc2nc3cc(Cl)ccc3c(Nc3ccc(O)c(CN4CCCC4)c3)c2c1`: the growth is -51% (active).

As to `O=C1CCC(c2c(O)cc(O)c3c(=O)c(O)c(-c4ccc(O)c(O)c4)oc23)N1` (stereo not given), the growth was 87%.

On to `Nc1nc(Nc2ccccc2SSc2ccccc2Nc2nc(N)nc(-c3cccs3)n2)nc(-c2ccsc2)n1`, for which the growth is -7.94% (active).

As to `O=c1oc2ccccc2cc1-c1csc(N=Nc2c(O)[nH]c3ccc(Cl)cc23)n1`, the growth was 105%.

In the case of `CCN(CC)c1cc2oc3cc(N)cc(=N)c-3nc2cc1C`, the growth was -15.2% (active).

On to `CCOC(=O)c1cnc2cc(Cl)c(F)cc2c1Nc1cccc(NS(C)(=O)=O)c1`, for which the growth is 105%.

Take `CN(C)CC#Cc1ccc2ncc(C#N)c(Nc3ccc(F)c(Cl)c3)c2c1`: the growth was 26.8%.

In the case of `CNCCNc1nc2ccccc2c2c(=O)c3cccc(C)c3sc12`, the growth is -39.8% (active).

`N#Cc1c(-c2ccccc2)nc(SCC(O)CN2CCOCC2)nc1N1CCOCC1` (stereo not given): the growth is 72.2%.

Consider `CN(C)CCOc1cccc(NC2=C(Cl)C(=O)C(Nc3cccc(OCCN(C)C)c3)=C(Cl)C2=O)c1`, for which the growth is -51% (active).

In the case of `COc1ccc2c(c1OC)C(=O)O[C@H]2[C@H]1c2c(cc3c(c2OC)OCO3)CCN1C`, the growth is 31.9%.

Consider `C=C1C(=O)O[C@H]2[C@H]1CC/C(COC(=O)NCc1cc(OC)c(OC)c(OC)c1)=C\CC[C@@]1(C)O[C@@H]21`, for which the growth was 11.5%.

With `O=C(CCCSc1nc(-c2ccc(Cl)cc2)cc(-c2ccc(Cl)cc2)n1)NO`, the growth is -25.4% (active).

On to `NNC(=O)Oc1c(Cl)cc(Cl)cc1[N+](=O)[O-]`, for which the growth is 98.3%.

Turning to `O=C(NO)c1ccc(Cn2c(=O)n(CCc3ccccc3)c(=O)c3ccccc32)cc1`, the growth was 36.2%.

Regarding `N#Cc1nc2c(S(=O)(=O)c3ccccc3)c(N)n(Cc3cccnc3)c2nc1C#N`, the growth was 53%.

For the compound `O=C(/C=C\c1cc(Br)ccc1O)/C=C/c1cc(Br)ccc1O`, the growth is -3.03% (active).

Turning to `COc1cc(C2CC(=O)Nc3c2cnn3Cc2ccco2)cc2c1OCCO2` (stereo not given), the growth was 25.6%.

With `COc1cc(/C=N/N(C)C)ccc1O`, the growth is 86.5%.

As to `CCNC(=O)OCCc1c2ccccc2nc2ccccc12`, the growth was 95.1%.

In the case of `COc1cc2c(cc1-c1c(C)noc1C)ncc1nc(C3CCCC3)n([C@H](C)COC(F)F)c12`, the growth was 27.8%.

Take `O=C(Nc1ccc(Oc2cccc(Cl)c2)c(Cl)c1)c1cccnn1`: the growth was 89.5%.

Turning to `COc1ccc([C@@H]2[C@@H](Oc3ccccc3)C(=O)N2c2cc(OC)c(OC)c(OC)c2)cc1F`, the growth is -53.9% (active).

On to `COc1cc2cc(Oc3ccc(NC(=O)Nc4cccc(C(F)(F)F)c4)cc3)c(C)nc2cc1OC`, for which the growth is -24.8% (active).

Regarding `COc1cc([C@@H]2NC(=O)NC(C)=C2C(=O)Nc2nc(-c3ccc(Cl)cc3)cs2)ccc1O`, the growth is 100%.

In the case of `O=C(Nc1cc(Cl)cc(Cl)c1)Oc1c(Cl)c(Cl)c(Cl)c(Cl)c1Cl`, the growth was 60.9%.

Regarding `CN1CCCN(CCNc2nccc(-c3c(-c4cccc(O)c4)nc4sccn34)n2)S1(=O)=O`, the growth was 69.2%.

As to `C[C@@H]1C(=O)[C@@H]2C[C@@H](O)[C@@H](O)C[C@]2(C)[C@H]2CC[C@@]3(C)C(=C12)CC[C@@H]3[C@@](C)(O)[C@H](O)CCC(C)(C)O`, the growth is 85.7%.

As to `OC(CBr)CCBr` (stereo not given), the growth was 103%.

Take `CC/C(=C(/c1ccc(Cl)cc1)c1ccc(OCCN(CC)CC)cc1)c1ccc(OC)cc1`: the growth is 33.3%.

As for `O=C1/C=C/[C@@H](O)[C@@H]2C[C@@H](O)C[C@H]2/C=C/CCC[C@@H](C(F)(F)F)O1`, the growth is 104%.
